This passage reports z-score and composite z-score results from PubChem BioAssay.

Experiment [1] is described as follows: optical density shifts of acrAB sulA E. coli – strain DRC41, OD650, 48 h, E. coli filamentation inducer project, primary screen (AID 1152).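 Also: E. coli MC1000 strain DRC41 lacking acrAB efflux pump and sulA.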 The settings on record: higher = more signal, called active from +8 up or from −8 down.
The nature of experiment [2]: probe aLefty1 binding on compound microarray – biochemical, small-molecule microarray, 635/667 nm fluorescence, primary screen (AID 1153).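 Also: score merges spot fluorescence with signal-to-noise ratio from the scanned slide images.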 The settings on record: higher = more signal.
Experiment [3] in a line: plasmodial surface anion channel blockers, osmotic lysis – cell-based, P. falciparum Indochina, OD700, 1 h, primary screen (AID 1154). The note with it: P. falciparum Indochina infected RBC osmotic lysis, higher = more signal, called active from +8 up or from −8 down.
Experiment [4] is described as follows: plasmodial surface anion channel blockers, osmotic lysis – cell-based, P. falciparum Indochina, OD700, 2 h, primary screen (AID 1155).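 Also: lysis reports solute entry through the parasite surface anion channel PSAC.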 The note with it: P. falciparum Indochina infected erythrocytes, higher = more signal, called active from +8 up or from −8 down.
Experiment [5] in a line: changes in parasitized red cell lysis, either direction – P. falciparum Indochina, OD700, 3 h, PSAC antagonist project, primary screen (AID 1156). The settings on record: P. falciparum-infected erythrocytes, osmotic lysis, higher = more signal, called active from +8 up or from −8 down.
Experiment [6] can be described thus: plasmodial surface anion channel blockers, osmotic lysis – cell-based, P. falciparum Indochina, OD700, 18 h, primary screen (AID 1157). The note with it: P. falciparum Indochina infected erythrocytes, osmotic lysis OD700, 18 h; higher = more signal, called active from +8 up or from −8 down.
Experiment [7] can be described thus: S6 kinase pathway phospho-S6 level changes – cell-based, A549, cytoblot, luminescence, serum-stimulated, primary screen (AID 1158).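 Also: serum-stimulated A549 lung adenocarcinoma cells; signal is phosphorylated S6 detected by cytoblot immunostaining with HRP secondary.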 The note with it: 5 h, higher = more signal.
The target of experiment [8] is NADPH oxidase 2 (Homo sapiens) (UniProt P04839). The experiment can be described thus: compounds shifting NOX2 Amplex Red fluorescence – cell-based, HEK293-NOX2, PMA-stimulated, NOX inhibitor project, primary screen (AID 1159). Also: test concentration not given here. The settings on record: 45 min, higher = more signal, called active from +8 up or from −8 down.
In experiment [9] the target is NADPH oxidase 4 (Homo sapiens) (UniProt Q9NPH5). The experiment can be described thus: compounds shifting NOX4 Amplex Red fluorescence – cell-based, HEK293-NOX4, tetracycline-induced, NOX inhibitor project, primary screen (AID 1160). The settings on record: HEK293-NOX4, Amplex Red H2O2 fluorescence, 45 min; higher = more signal, called active from +8 up or from −8 down.

For experiment [10], the target named is NADPH oxidase 5 (Homo sapiens) (UniProt Q96PH1). The experiment can be described thus: compounds shifting NOX5 Amplex Red fluorescence – cell-based, HEK293-NOX5, NOX inhibitor project, primary screen (AID 1161). The settings on record: HEK293-NOX5, ionomycin, 45 min, higher = more signal.
The nature of experiment [11]: compound effects on lung adenocarcinoma cell viability – A549, calcein-AM fluorescence, 48 h, basal, profiling panel (AID 1162). Also: test concentration not given here. The settings on record: higher = more signal.
Experiment [12] can be described thus: compound effects on differentiated 3T3-L1 adipocyte viability – cell-based, 3T3-L1 adipocytes, calcein-AM fluorescence, 48 h, basal, profiling panel (AID 1163). Also: test concentration not given here. The note with it: 3T3-L1 adipocytes viability, higher = more signal.
Experiment [13] in a line: compound effects on hepatocellular carcinoma cell viability – HepG2, calcein-AM fluorescence, 48 h, basal, profiling panel (AID 1164). Also: test concentration not given here. The settings on record: higher = more signal.
Experiment [14] can be described thus: compound effects on multiple myeloma cell viability – MM1S, calcein-AM fluorescence, 48 h, basal, profiling panel (AID 1165).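 Also: viability of MM1S multiple myeloma cells under basal unstimulated conditions; test concentration not given here.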 The note with it: higher = more signal.
Experiment [15] in a line: calcein-AM signal in unstimulated myeloma cells – cell-based, calcein-AM fluorescence, 48 h, PK04 Diversity Set, profiling panel (AID 1166).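 Also: cells grown under basal conditions without added stimulus; test concentration not given here.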 The settings on record: RPMI8226 myeloma viability, higher = more signal.
Experiment [16] is described as follows: JC-1 mitochondrial signal, unstimulated HepG2 cells – cell-based, JC-1 fluorescence, 24 h, 100 nL compound, profiling panel (AID 1167). Also: test concentration not given here. The note with it: HepG2 mitochondrial potential, higher = more signal.
Experiment [17] is described as follows: JC-1 mitochondrial signal, unstimulated adipocytes – cell-based, JC-1 fluorescence, 3T3-L1 adipocytes, 24 h, 100 nL compound, profiling panel (AID 1168). Also: test concentration not given here. The settings on record: JC-1 mitochondrial fluorescence, higher = more signal, called active from +8 up or from −8 down.
Experiment [18] can be described thus: JC-1 mitochondrial signal, unstimulated myeloma cells – cell-based, JC-1 fluorescence, RPMI8226, 24 h, 100 nL compound, profiling panel (AID 1169). Also: test concentration not given here. The settings on record: JC-1 mitochondrial potential fluorescence, higher = more signal.
The nature of experiment [19]: JC-1 mitochondrial signal, unstimulated MM1S myeloma – cell-based, JC-1 fluorescence, 24 h, 100 nL compound, profiling panel (AID 1170). Also: test concentration not given here. The note with it: MM1S mitochondrial potential, higher = more signal.
Experiment [20] in a line: resazurin metabolic signal in A549 cells – cell-based, resazurin fluorescence, 24 h, PK04 Diversity Set, profiling panel (AID 1171). Also: test concentration not given here. The settings on record: A549 viability, higher = more signal, called active from +8 up or from −8 down.

Activity calls are given as the source filed them.

Sequence of NADPH oxidase 4 (Homo sapiens) (Q9NPH5 whole entry, looked up): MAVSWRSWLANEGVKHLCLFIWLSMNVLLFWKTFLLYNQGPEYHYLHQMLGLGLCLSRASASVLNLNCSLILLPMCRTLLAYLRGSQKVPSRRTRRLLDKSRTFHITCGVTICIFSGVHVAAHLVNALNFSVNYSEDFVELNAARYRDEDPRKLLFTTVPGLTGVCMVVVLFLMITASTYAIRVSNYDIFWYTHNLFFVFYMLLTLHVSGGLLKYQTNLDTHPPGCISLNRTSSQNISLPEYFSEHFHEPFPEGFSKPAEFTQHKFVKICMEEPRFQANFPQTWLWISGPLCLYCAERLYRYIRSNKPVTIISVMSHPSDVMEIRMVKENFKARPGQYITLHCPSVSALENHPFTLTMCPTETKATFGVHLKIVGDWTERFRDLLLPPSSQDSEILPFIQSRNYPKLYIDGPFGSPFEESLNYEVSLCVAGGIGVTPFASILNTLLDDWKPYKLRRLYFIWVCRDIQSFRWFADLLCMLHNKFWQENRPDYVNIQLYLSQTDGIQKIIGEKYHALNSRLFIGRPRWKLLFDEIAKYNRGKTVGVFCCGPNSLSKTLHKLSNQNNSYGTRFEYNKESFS
Sequence of NADPH oxidase 2 (Homo sapiens) (P04839 whole entry, looked up): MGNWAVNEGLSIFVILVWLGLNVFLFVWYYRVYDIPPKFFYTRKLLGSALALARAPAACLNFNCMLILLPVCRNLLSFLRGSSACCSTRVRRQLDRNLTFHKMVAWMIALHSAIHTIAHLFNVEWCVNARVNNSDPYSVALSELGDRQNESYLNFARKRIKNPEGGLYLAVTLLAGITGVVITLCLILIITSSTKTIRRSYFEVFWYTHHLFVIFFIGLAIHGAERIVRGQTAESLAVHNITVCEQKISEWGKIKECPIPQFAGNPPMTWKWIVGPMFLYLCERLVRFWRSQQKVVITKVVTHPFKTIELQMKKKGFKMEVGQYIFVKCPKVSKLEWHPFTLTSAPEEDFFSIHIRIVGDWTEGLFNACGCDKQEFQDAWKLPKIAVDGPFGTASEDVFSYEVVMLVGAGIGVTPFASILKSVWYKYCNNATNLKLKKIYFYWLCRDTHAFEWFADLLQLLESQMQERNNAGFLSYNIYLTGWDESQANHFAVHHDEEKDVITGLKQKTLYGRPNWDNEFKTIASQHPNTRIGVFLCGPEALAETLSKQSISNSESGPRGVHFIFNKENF
Sequence of NADPH oxidase 5 (Homo sapiens) (Q96PH1 whole entry, looked up): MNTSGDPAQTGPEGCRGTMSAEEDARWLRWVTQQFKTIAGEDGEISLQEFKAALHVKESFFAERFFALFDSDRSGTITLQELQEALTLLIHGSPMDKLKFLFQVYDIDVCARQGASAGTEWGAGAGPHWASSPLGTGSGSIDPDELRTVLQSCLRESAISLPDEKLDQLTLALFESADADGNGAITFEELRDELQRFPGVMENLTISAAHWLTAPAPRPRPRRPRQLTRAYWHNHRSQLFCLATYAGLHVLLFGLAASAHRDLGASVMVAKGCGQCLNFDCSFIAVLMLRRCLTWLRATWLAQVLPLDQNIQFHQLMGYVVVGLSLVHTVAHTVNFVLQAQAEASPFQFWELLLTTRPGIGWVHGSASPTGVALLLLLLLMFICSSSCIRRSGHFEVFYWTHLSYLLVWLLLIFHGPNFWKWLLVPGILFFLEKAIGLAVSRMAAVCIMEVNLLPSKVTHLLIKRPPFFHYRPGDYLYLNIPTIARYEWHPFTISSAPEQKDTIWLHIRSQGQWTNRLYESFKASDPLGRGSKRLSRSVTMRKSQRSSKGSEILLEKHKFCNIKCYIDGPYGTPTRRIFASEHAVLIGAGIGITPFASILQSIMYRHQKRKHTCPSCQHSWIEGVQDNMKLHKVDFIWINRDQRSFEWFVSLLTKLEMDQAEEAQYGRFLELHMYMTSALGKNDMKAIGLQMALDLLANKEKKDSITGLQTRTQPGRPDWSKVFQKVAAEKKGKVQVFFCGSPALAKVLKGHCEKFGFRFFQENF

Regarding `C=CCNC(=O)[C@H]1[C@@H]2C(=O)O[C@@H](c3ccccc3)[C@@H](c3ccccc3)N2[C@@H](c2ccc(O)cc2)[C@]12C(=O)Nc1ccc(C#CCNC(N)=O)cc12`, the z-score in experiment [1] was 1.86 (inactive); in experiment [3], 1.7 (inactive); in experiment [4] it was 1.29 (inactive); in experiment [5] it was 0.682 (inactive); in experiment [6] it was 0.506 (inactive); in [7], 0.583. The z-score is 1.19 (inactive) in [8]; -0.188 (inactive) in experiment [9]; 0.1 in experiment [10]; 0.294 in experiment [11]; 0.57 in experiment [12]; -0.348 in experiment [13]. In addition, the z-score in experiment [14] was -0.778; in experiment [15], -0.144; in experiment [16], -0.0995; in experiment [17], -0.0287 (inactive); in [18], 0.424; in experiment [19], 0.716. Further, in experiment [20], the z-score was 0.999 (inactive). The same molecule had a composite z-score in [2] of 0.599.

Take `COC(=O)C(CC#Cc1ccc2c(c1)[C@]1(C(=O)N2)[C@H](C(=O)N2CCCCCCC2)[C@H]2C(=O)O[C@H](c3ccccc3)[C@H](c3ccccc3)N2[C@@H]1c1ccc(O)cc1)C(=O)OC`: the z-score is 0.752 (inactive) in [1]; 0.561 (inactive) in experiment [3]; -0.312 (inactive) in [4]; -0.221 (inactive) in [5]; -1.18 (inactive) in experiment [6]; 1.28 in experiment [7]. In addition, the z-score in experiment [8] is 0.455 (inactive); in [9], 0.264 (inactive); in experiment [10], 0.147; in experiment [11], 0.654; in experiment [12] it was 1.27; in experiment [13], 0.294. For the same molecule, the z-score in experiment [14] is -1.25; in experiment [15], -0.248; in experiment [16], -0.21; in experiment [17], -0.0509 (inactive); in experiment [18], 0.145; in [19] it was -1.15. In addition, in experiment [20], the z-score is -0.429 (inactive). This molecule also registered a composite z-score in [2] of 0.297.

Take `C[N+](C)(C)CCCCNC(=O)[C@H]1C[C@H]2C(=O)NCC(=O)N2[C@H]1c1cccc(OCCO)c1`: the z-score in [1] was -0.184 (inactive); in [3], 2.81 (inactive); in experiment [4], -0.0646 (inactive); in [5] it was -2.28 (inactive); in experiment [6] it was -0.0179 (inactive); in experiment [7] it was 0.0455. Also, the z-score in [8] is -1.21 (inactive); in [9], 0.0245 (inactive); in experiment [10], 0.259; in experiment [11], -0.471; in experiment [12], -0.387; in experiment [13] it was -0.347. Besides, the z-score in experiment [14] was -0.0358; in [15], 0.311; in experiment [16], -1.13; in [17] it was -0.373 (inactive); in experiment [18] it was -0.074; in experiment [19] it was -0.314. Moreover, the z-score in [20] is -0.0078 (inactive). In addition, the composite z-score in [2] was 0.223.

In the case of `CCCNC(=O)[C@@H]1c2ccccc2C(=O)N(Cc2cc(F)cc(C(F)(F)F)c2)[C@H]1c1ccc(CO)cc1`, the z-score in experiment [1] was 1.86 (inactive); in [3], 2.1 (inactive); in experiment [4], -0.314 (inactive); in experiment [5], 0.064 (inactive); in experiment [6], -0.73 (inactive); in experiment [7], 1.74. For the same molecule, the z-score in experiment [8] is 1.2 (inactive); in experiment [9], 0.609 (inactive); in experiment [10] it was 0.676; in experiment [11], 1.68; in experiment [12], 1.18; in [13], -0.0223. Moreover, the z-score in experiment [14] is 0.168; in experiment [15], 0.563; in [16], 2.07; in experiment [17] it was -0.31 (inactive); in [18] it was 0.693; in [19] it was 0.607. Moreover, the z-score in experiment [20] is 1.54 (inactive). The composite z-score in experiment [2] is 0.251.

Turning to `CCc1cccc(NC(=O)O[C@H]2[C@H](OC(=O)Nc3ccccc3)[C@@H](OC(=O)Nc3ccccc3)[C@@H](OC)O[C@@H]2CO)c1`, the z-score is 0.172 (inactive) in experiment [1]; 5.28 (inactive) in experiment [3]; 1.13 (inactive) in experiment [4]; -0.298 (inactive) in [5]; 0.667 (inactive) in experiment [6]; 0.211 in [7]. In addition, the z-score was -6.71 (inactive) in experiment [8]; -1.24 (inactive) in experiment [9]; -2.35 in [10]; -2.42 in experiment [11]; 1.1 in [12]; -4.04 in [13]. In addition, the z-score in experiment [14] was -3.01; in experiment [15] it was -4.29; in experiment [16], -0.501; in experiment [17], 0.963 (inactive); in experiment [18], -1.21; in experiment [19], -1.53. Besides, in [20], the z-score is -4.14 (inactive). The molecule further gave a composite z-score in [2] of 0.424.
